# High-throughput results deposited in PubChem BioAssay by The Scripps Research Institute Molecular Screening Center.
# TEAD-YAP block = TEAD-YAP interaction inhibition, primary screen, TEAD-YAP interaction inhibitor project, luminescence, HEK-TIYL cells | TEAD-Gal4/YAP UAS-luciferase luminescence | inhibition, % at 9.12 µM | 1.4% of 640,000 active | AID 1259422, 2018; in the data active means inhibition above about 32%;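 further: 0% = median of test compound wells and 100% = reference inhibitor wells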
# MITF primary = MITF inhibitors, primary screen, biochemical, AlphaScreen, human | Microphthalmia-associated transcription factor (Homo sapiens), O75030 | AlphaScreen MITF homodimerization, bead proximity signal | inhibition, % at 2.6 µM | 0.91% of 650,000 active | AID 1259374, 2018; in the data active means inhibition above about 50%;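 further: 0% = vehicle wells with protein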
# GPR151 activ = activators of human GPR151, primary screen, cell-based, PathHunter beta-arrestin, luminescence; PathHunter beta-arrestin GPR151 cells; activation, % at 11.2 µM; 1% of 650,000 active; AID 1508602, 2020; in the data active means activation above about 4.9%;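 further: 0% = median of compound wells and 100% = cells with positive control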
# FBW7 act = FBW7 E3 ligase activators, primary screen, biochemical, AlphaScreen, human; F-box/WD repeat-containing protein 7 (Homo sapiens), Q969H0; AlphaScreen FBW7–phospho-cyclin E peptide binding, activator screen; normalized activity (activation), % at 26.1 µM; 0.13% of 650,000 active; in the data active means normalized activity above about 1.9%;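 further: purified mutant Fbw7 with reduced substrate affinity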
# Target sequence (Q969H0 whole entry, looked up): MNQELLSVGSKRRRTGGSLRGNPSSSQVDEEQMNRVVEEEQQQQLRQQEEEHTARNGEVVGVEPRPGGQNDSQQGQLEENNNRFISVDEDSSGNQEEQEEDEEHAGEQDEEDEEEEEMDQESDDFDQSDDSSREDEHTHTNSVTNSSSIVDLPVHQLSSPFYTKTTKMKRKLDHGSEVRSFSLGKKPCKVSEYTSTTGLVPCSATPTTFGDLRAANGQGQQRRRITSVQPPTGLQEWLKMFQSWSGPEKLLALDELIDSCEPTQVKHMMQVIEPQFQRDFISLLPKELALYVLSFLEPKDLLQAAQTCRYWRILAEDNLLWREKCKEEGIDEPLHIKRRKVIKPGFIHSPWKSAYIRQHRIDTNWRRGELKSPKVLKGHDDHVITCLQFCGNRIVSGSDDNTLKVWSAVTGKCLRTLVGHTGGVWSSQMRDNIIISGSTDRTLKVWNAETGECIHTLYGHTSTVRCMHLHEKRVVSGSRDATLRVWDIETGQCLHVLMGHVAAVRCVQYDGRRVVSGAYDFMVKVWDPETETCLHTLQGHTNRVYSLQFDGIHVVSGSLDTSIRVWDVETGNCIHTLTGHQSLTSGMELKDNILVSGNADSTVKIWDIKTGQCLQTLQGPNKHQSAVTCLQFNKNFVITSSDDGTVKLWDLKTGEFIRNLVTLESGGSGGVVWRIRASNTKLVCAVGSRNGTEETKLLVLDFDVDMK
# Starred values were filed as active, the others as inactive. The list is not random: actives were taken first. Their share in the collection is about 3.5%.
SMILES,TEAD-YAP block,MITF primary,GPR151 activ,FBW7 act
CCc1ccc(C(=O)/C=C/Nc2ccccc2O)cc1,38.6*,2.0,-4.3,0.0
CS(=O)(=O)c1ccc(C(=O)OCc2cccc(C(F)(F)F)c2)cc1[N+](=O)[O-],52.3*,10.4,2.8,-0.1
CCc1c(C(=O)c2ccc(C)cc2)n2c(C)csc2[n+]1-c1ccccc1,40.0*,2.1,2.1,-0.1
COc1ccc(N2CCN(Cc3cc(OC)c(O)c([N+](=O)[O-])c3)CC2)cc1,-8.8,72.2*,0.1,-0.2
COc1ccc(-c2cn3nc(C)c(C)nc3n2)cc1,57.4*,1.5,-7.7,0.1
O=C(Nc1ccc2c(c1)OCCO2)c1ccccc1NC(=S)NCCN1CCOCC1,73.4*,-6.9,-7.6,-0.1
CCc1cc(OCCCN2CCNCC2)ccc1Cl,-4.9,3.9,0.8,0.1
COc1cc(Nc2ccc(NC(=O)c3ccccc3Cl)cc2)nc(C)n1,4.4,50.4,1.2,0.0
O=C(CSc1nc2c(c(=O)n1-c1ccc(Br)cc1)SCC2)N1CCc2ccccc21,-4.4,1.0,0.3,-0.1
CN1CCN(c2nc(-c3ccc(C(C)(C)C)cc3)nc3ccccc23)CC1,82.2*,9.0,-1.8,-0.5
CCc1ccccc1NC(=O)CSc1nc2cc(C(=O)NCc3ccco3)ccc2c(=O)n1Cc1ccco1,22.0,6.1,0.2,0.1
CCOC(=O)c1c(NC(=O)CCCOc2ccc(Cl)cc2)sc2c1CCC(C)C2 (configuration not stated),-4.0,22.9,0.3,0.9
CCc1cccc2c(/C=N/NC(=O)c3n[nH]c(=O)c4ccccc34)c[nH]c12,47.2*,8.0,-1.1,0.0
O=[N+]([O-])/C(=C/c1ccc2c(c1)OCCO2)c1ccccc1,65.2*,9.0,-1.1,-0.1
Fc1ccccc1Nc1nnc(SCC2CCCCO2)s1 (configuration not stated),73.1*,-1.0,-9.9,0.2
COc1ccc(CCn2cnc3sc4c(c3c2=N)CCCC4)cc1OC,39.3*,-6.2,1.2,-0.3
COc1ccc(N2Cc3ccccc3C2=O)cc1,65.8*,6.4,-7.8,0.0
Cc1ccc(C(=O)n2nc(-c3ccco3)nc2N)cc1,3.0,16.1,-0.1,0.3
Cc1cc(C(=O)CSc2nnc3ccccn23)c(C)n1Cc1ccco1,61.3*,1.3,-3.0,-0.1
O=C(NN1C(=O)c2cccc3c([N+](=O)[O-])ccc(c23)C1=O)c1ccc([N+](=O)[O-])cc1,8.1,16.7,0.1,2.6*
NC(=O)c1ccccc1Nc1cc(NC(=O)Cc2ccc(F)cc2)ncc1C(F)(F)F,95.3*,17.8,1.7,0.1
CN(C)S(=O)(=O)c1ccc(C(=O)Nc2ccc(Cc3ccc(NC(=O)c4ccc(S(=O)(=O)N(C)C)cc4)cc3)cc2)cc1,-1.6,6.3,-0.5,0.1
O=C(NCCN1CCOCC1)c1cccc(C(=O)NCCN2CCOCC2)c1,2.3,-6.9,-0.3,0.2
O=C(CC(NCCC1=CCCCC1)C(=O)O)Nc1cccc([N+](=O)[O-])c1 (configuration not stated),-0.5,14.4,0.3,-0.1
O=C(Cn1cnc2ccccc21)NCc1cccc(Oc2ccc(F)cc2)c1,62.3*,6.6,0.9,-0.1
SMILES,TEAD-YAP block,MITF primary,GPR151 activ,FBW7 act
c1cn(-c2ccc(Nc3nccc(Nc4ccc(N5CCOCC5)cc4)n3)cc2)cn1,50.0*,21.1,3.9,-0.2
O=c1c(-c2ccc(Cl)cc2)c(N2CCCCCC2)c1=O,-2.4,-15.3,-1.4,0.1
CN(C)CCCN1C(=O)C(=O)/C(=C(\O)c2ccccc2)C1c1ccncc1 (configuration not stated),-7.5,7.2,0.6,0.0
Cc1cccc(NC(c2cccc(Cl)c2)c2ccc3cccnc3c2O)n1 (configuration not stated),47.7*,4.0,-1.4,-0.3
O=C(OC(c1ccccc1)c1nccc2ccccc12)c1ccccc1 (configuration not stated),71.9*,8.5,-0.3,0.0
CC(CCc1ccccc1)Nc1ncnc2sccc12 (configuration not stated),51.5*,8.3,1.9,0.3
CSc1ccc(CN2CCN(S(=O)(=O)c3ccc4ccccc4c3)CC2)cc1,0.9,1.1,0.8,0.0
O=C(c1csc(-n2cccc2)n1)N1CCN(c2ccccc2O)CC1,2.1,3.0,-1.4,-0.3
O=C(O)CSC(SCC(=O)O)c1cccnc1,3.6,12.1,1.9,0.2
CCOCCCNc1c(-c2ccccc2)nc2ccc(Br)cn12,-39.3,-2.6,1.4,0.1
Cc1sc2nc(C3CCCN(C(=O)C(C)(C)C)C3)[nH]c(=O)c2c1C (configuration not stated),91.6*,-0.1,0.0,0.0
COc1cccc(NS(=O)(=O)c2cc(C(=O)N3CCCC3)ccc2NCCc2ccc(OC)c(OC)c2)c1,4.1,7.8,0.2,0.0
CCOc1ccccc1OCC(=O)N/N=C/c1ccc(O)c([N+](=O)[O-])c1,55.3*,-0.2,0.3,-0.2
CC(=O)NC(c1cccs1)c1ccc2cccnc2c1O (configuration not stated),91.5*,70.0*,-2.2,-0.2
Cc1[nH]n(-c2ccccc2)c(=O)c1C(=O)c1cccc(Br)c1,59.2*,12.0,1.3,0.1
COc1ccccc1NC(=O)Cn1c(C(O)c2ccccc2)nc2ccccc21 (configuration not stated),0.8,5.9,0.4,0.0
COc1ccc2c(c1)N(C)/C(=C/c1cccc[n+]1C)S2,77.4*,11.9,-0.9,-0.1
COc1ccc2nc(N3CCCC3)sc2c1,2.5,12.3,-6.2,0.0
CC[n+]1c(/C=C2\Sc3cc(C)ccc3N2CCO)ccc2ccccc21,63.8*,24.8,1.2,-0.2
CCOc1ccc(NC(=O)c2sc(=S)n3c2[nH]c(=O)c2ccccc23)cc1,-12.8,-6.0,0.2,-0.1
NC(=O)CCN(CCC(N)=O)S(=O)(=O)c1ccc(Br)cc1,1.5,-2.1,1.1,-0.1
CCN1/C(=C/c2cccc[n+]2C)C=Cc2cc(C)ccc21,81.4*,6.8,0.8,-0.1
Cc1ccc2ccc(C(Nc3ccccn3)c3ccc(N(C)C)cc3)c(O)c2n1 (configuration not stated),6.0,13.6,-0.3,-0.1
O=C(CCN1C(=O)/C(=C\c2cccs2)SC1=S)N1CCOCC1,-0.4,1.6,0.7,-0.1
COCCNc1c(-c2ccc(O)cc2O)nc2cnccn12,-5.5,0.7,0.7,-0.1
CCOC(=O)c1c(C)n(-c2ccc(Cl)cc2)c2ccc(OC(=O)/C=C/c3ccccc3)cc12,-4.9,9.0,-1.8,0.1
CC(=O)Nc1cccc(-c2cnc(NCc3cccc(Cl)c3)c3nccn23)c1,69.0*,-9.0,0.3,-0.5
